We go through 30 compounds from ChEMBL document CHEMBL1157539, “Thousands of chemical starting points for antimalarial lead identification” (Nature, 2010).

Common to all, as to type: functional
Assay [1] has as its system Plasmodium falciparum. As to the kind of experiment: GSK_TCMDC: Inhibition of Plasmodium falciparum 3D7 in whole red blood cells, using parasite LDH activity as an index of growth. Test compounds present at 2uM.
Assay [2] deals with Plasmodium falciparum. Kind of assay: GSK_TCMDC: Inhibition of Plasmodium falciparum Dd2 in whole red blood cells, using parasite LDH activity as an index of growth. Test compounds present at 2uM.
Assay [3] deals with HepG2. Kind of assay: GSK_TCMDC: Percent inhibition of human HepG2 cell line. Test compounds present at 10uM.

A word on the Inhibition: it is the relative decrease from the control value, in per cent. Low values mean a weak effect, high ones a strong effect. `COc1cccc(C(=O)Nc2ccc(Nc3nc(C)cc(N4CCCCC4)n3)cc2)c1OC`: the results for the Inhibition in assay [1], in assay [2] and in assay [3] were 92%, 27% and 47%, respectively.
Taken in the same sequence, the figures for `O=C(c1ccc(O)c(-c2cc(Cl)cc(Cl)c2)c1)N1CCCC1` were 90%, 57% and 3%.
The like results for `COc1cc(NC(=O)N2CCc3ccc(OCCN(C(C)C)C(C)C)cc32)cc(C(F)(F)F)c1.O=C(O)C(F)(F)F` were, in that order, 100%, 97% and 6%.
The like results for `O=C(Nc1ccc(OC2CCN(Cc3ccccc3)C2)c(Cl)c1)c1cccs1.O=C(O)C(F)(F)F` (stereo not given) were, in that order, 97%, 96% and 13%.
`Br.CC(C)(C)c1ccc(OCCCON2C(N)=NC(N)=NC2(C)C)cc1`: the Inhibition in assay [1] worked out at 93%; in assay [2] it was 76%; in assay [3] it was 77%.
Taken in the same sequence, the figures for `CCN(CC)S(=O)(=O)c1ccc(C(=O)Oc2ccccc2N(Cc2ccc(OC)cc2)C2=NS(=O)(=O)c3ccccc32)cc1` were 98%, 63% and 0%.
Taken in the same sequence, the figures for `CC1CCCCN1Cc1cccc(-c2c[nH]c3nc(NC4CCCC4)ncc23)c1.O=C(O)C(F)(F)F` (stereo not given) were 93%, 14% and 0%.
The like results for `CCOc1cc(C)ccc1N1CCN(CCN2CCC(NC(=O)c3ccc(-c4ccc(C#N)cc4)cc3)CC2)CC1` were, in that order, 84%, 3% and 9%.
In the case of `CCOc1cc(C(=O)NCCCN2CCCCC2C)ccc1-c1nc2cc(Cl)ccc2[nH]1` (stereo not given), the Inhibition was 89% in assay [1], 0% in assay [2] and 2% in assay [3].
For the compound `Cc1cc(C2CCN(CCCCNC(=O)c3ccc(NC(=O)c4ccc(Cl)cc4)cc3)CC2)c(C)cc1OCCN(C)C`, the results for the Inhibition in assay [1], in assay [2] and in assay [3] were 100%, 77% and 18%, respectively.
The like results for `COc1ccc(CNCCc2cccs2)cc1-c1ccc(S(=O)(=O)NCCN2CCCC2)cc1.O=C(O)C(F)(F)F` were, in that order, 99%, 30% and 30%.
For `C=CCOC(=O)N1CCC(CNCc2cccc(-c3cccc(-c4nc5cc(F)ccc5[nH]4)c3)c2)C1.O=C(O)C(F)(F)F` (stereo not given), the values for the Inhibition in assay [1], in assay [2] and in assay [3] were 100%, 49% and 20%, respectively.
Taken in the same sequence, the figures for `CC(C)C[C@@H]1C(=O)N[C@H](C2Cc3ccccc3C2)C(=O)N1[C@@H](C(=O)O)c1ccc(F)cc1F` were 98%, 0% and 10%.
The like results for `CCC(C)NS(=O)(=O)c1ccc2nc(Nc3cccc(SC)c3)n(C(C)C(C)C)c2c1` (stereo not given) were, in that order, 94%, 70% and 0%.
Taken in the same sequence, the figures for `CC(C)(CNC(=O)C1CCN(Cc2ccc(Cl)cc2)CC1)c1nc(-c2ccc(Cl)c(O)c2)c(-c2ccncc2)[nH]1.Cl` were 100%, 83% and 36%.
On to `CCN(C(=O)c1ccc(NC(=O)c2cccs2)cc1)c1nc2c(C)cccc2s1`, for which the Inhibition in assay [1] worked out at 89%; in assay [2], 85%; in assay [3], 24%.
Consider `Br.COc1cc(OCCCCCCON2C(=N)N=C(N)NC2(C)C)cc(OC)c1OC`, for which the Inhibition in assay [1] came to 94%; in assay [2], 93%; in assay [3] it was 41%.
The like results for `Nc1c2c(nc3ccc(C(=O)Nc4ccccc4)cc13)CCCC2` were, in that order, 100%, 78% and 20%.
Turning to `Br.CC1(C)NC(N)=NC(=N)N1OCCCCCOc1ccccc1`, the Inhibition is reported as 95% in assay [1], 97% in assay [2] and 61% in assay [3].
Taken in the same sequence, the figures for `O=C(O)C(F)(F)F.OCCN1CCN(Cc2ccc(-c3cccc(-c4nc5ccccc5[nH]4)c3)cc2)CC1` were 96%, 16% and 32%.
Consider `Cc1cc2cc(NC(=O)Nc3ccnc4ccccc34)ccc2n1C.Cl`, for which the Inhibition is recorded as 90% in assay [1], 33% in assay [2] and 17% in assay [3].
Taken in the same sequence, the figures for `O=C(/C=C/c1ccc(Cl)c(Cl)c1)NCCCCCCN1CCN(C(=O)Nc2cccc(Cl)c2)CC1` were 85%, 2% and 33%.
Taken in the same sequence, the figures for `CC(CN(C)C)C(=O)Nc1ccc(-c2ccc(-c3nc4cc(C(F)(F)F)ccc4[nH]3)cc2)cc1` (stereo not given) were 100%, 93% and 14%.
The like results for `CC(O)C1CCCCN1C(=O)c1cccc(-c2ccc(-c3nc4cc(C(F)(F)F)ccc4[nH]3)cc2)c1` (stereo not given) were, in that order, 100%, 100% and 33%.
On to `Cc1cc(C)c(NC(=O)NC2CCN(CCCCCNC(=O)/C=C/c3ccc(Cl)c(Cl)c3)C2)c(C)c1` (stereo not given), for which the Inhibition is 99% in assay [1], 48% in assay [2] and 23% in assay [3].
Taken in the same sequence, the figures for `Cc1ccc(-c2cc(C(=O)Nc3ccc(S(=O)(=O)N4CCCCC4)cc3)[nH]n2)c(O)c1` were 97%, 92% and 6%.
The like results for `CC(C)(C)c1nn(-c2ccccc2)c2[nH]c(=O)c(CNCc3ccc4c(c3)OCO4)cc12` were, in that order, 92%, 32% and 1%.
Taken in the same sequence, the figures for `COc1c(C2CCN(CCCCNC(=O)c3ccc(-c4ccc(C#N)cc4)cc3)CC2)cc(Cl)c2c1CCCC2` were 93%, 59% and 45%.
Take `CC(=O)c1ccc(N2CCN(CCC3(c4ccc(Cl)c(Cl)c4)COCN(C(=O)c4ccccc4)C3)CC2)cc1` (stereo not given): the Inhibition in assay [1] turned out to be 88%; in assay [2], 95%; in assay [3], 12%.
`Cc1cc(N/N=C/c2ccc([N+](=O)[O-])cc2)c2ccc(F)cc2n1`: the Inhibition in assay [1] was 100%; in assay [2], 22%; in assay [3] it was 0%.
